Calls of active or inactive are those of the source.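 The calls were made as follows, unless noted: active = NADPH fluorescence slope more negative than the mean of all samples by about 3 SD, 99.7% confidence; inactive = the rest.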
Tests used:
[1] = inhibitors of TNFa-induced NFkB p65 translocation, primary screen, imaging, HUVEC, MLSMR starter and 10KST1 sets (AID 438;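 active = inhibition above 20% together with a positive visual image hit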;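 also: compound added about 3h40 before a 20 min TNFalpha stimulation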;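 as to inhibition: signal is the nuclear over cytoplasmic p65 intensity ratio per well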); conditions: HUVEC TNFa-induced p65 nuclear translocation; cell count: measured here: nuclei count (cytotoxicity indicator), at 2.08 µM; inhibition: at 2 µM, stronger effect = higher value, 0% TNFa-plus-vehicle, 100% no-TNFa wells
[2] = reduction of polyQ htt aggregates in cells – imaging, exon1htt(103Q)mCFP cells, high-content imaging, primary screen (AID 483;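 active = visual image review flags a hit and inhibition of aggregation exceeds 20%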;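 also: compound exposure lasted 3 days before fixation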;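 as to nuclei count: percent of the per-plate median nuclei count of sample wells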); conditions: exon1htt(103Q)mCFP cell line, aggregate imaging, at 2 µM; inhibition of aggregation: stronger effect = higher value; nuclei count: measured here: cell count, toxicity
[3] = endothelial E-selectin expression blockers – imaging, HUVEC, immunofluorescence, MLSMR starter and 10KST1 sets, primary screen (AID 487;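 active = visually confirmed hit in the image check and inhibition above 20%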;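 as to inhibition: signal is fraction of cell area covered by stained E-selectin grains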;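 as to nuclei count: 100% = median nuclei count of all wells on the same plate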); conditions: HUVEC TNFalpha-induced E-selectin immunofluorescence imaging, at 2 µM; inhibition: stronger effect = higher value; nuclei count: measured here: cell number, toxicity
[4] = target: Voltage-gated potassium channel subunit beta-2 (Rattus norvegicus) (UniProt P62483); assay: inhibitors of rat Kvbeta2 reductase activity – biochemical, NADPH fluorescence, primary screen (AID 622;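 active = fluorescence slope higher than the sample average by over 3 SD, cut at about -0.22 in these data, passing the limit was not always enough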;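 also: slope of raw intensity against log time taken from 70 to 1610 s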); conditions: recombinant KvBeta, 4-cyanobenzaldehyde reduction, at 10 µM, stronger effect = higher value
[5] = target: Voltage-gated potassium channel subunit beta-2 (Rattus norvegicus) (UniProt P62483); assay: enhancers of rat Kvbeta2 NADPH turnover – biochemical, NADPH fluorescence, primary screen (AID 623); conditions: Recombinant KvBeta, NADPH fluorescence decrease slope, 10 min; at 10 µM; stronger effect = lower value;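 also: fluorescence intensity change per second fitted from 20 to 320 s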
[6] = target: Alpha-2C adrenergic receptor (Homo sapiens) (UniProt P18825); assay: compounds altering alpha2C-coupled GIRK flux – cell-based, HEK293 alpha2C/GIRK1/2, thallium flux, primary screen (AID 624;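 active = fluorescence slope after compound addition differing from the mean of all screened samples at 99.7% confidence, in either direction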;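 also: slope of fluorescence ratio to pre-addition baseline per second over 15 to 24 s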); conditions: thallium flux BTC fluorescence, at 10 µM, actives lie on both sides
[7] = blockers of RIG-like receptor reporter activation – cell-based, Sendai virus stimulus, luciferase, 10K MLSCN set, TLR/RLR signaling modifier project, primary screen (AID 602276;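 active = inhibition at or above 50% at 10 µM; inactive = inhibition below 50%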;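 also: firefly luciferase from ISG56 promoter only with Renilla not read in this screen; 0% = Sendai virus plus DMSO and 100% = medium plus DMSO without virus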); conditions: HEK293 RL24 IRF3 luciferase reporter, at 10 µM, stronger effect = higher value
[8] = TLR3 IRF3 reporter activation blockers – cell-based, poly I:C stimulus, luciferase, 10K MLSCN set, primary screen (AID 602277;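 active = inhibition of the reporter signal at or above 50%; inactive = inhibition below 50%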); conditions: HEK293-TLR3 RL24 IRF3 luciferase reporter, at 10 µM, stronger effect = higher value

Sequence of Voltage-gated potassium channel subunit beta-2 (Rattus norvegicus) (P62483 whole entry, looked up): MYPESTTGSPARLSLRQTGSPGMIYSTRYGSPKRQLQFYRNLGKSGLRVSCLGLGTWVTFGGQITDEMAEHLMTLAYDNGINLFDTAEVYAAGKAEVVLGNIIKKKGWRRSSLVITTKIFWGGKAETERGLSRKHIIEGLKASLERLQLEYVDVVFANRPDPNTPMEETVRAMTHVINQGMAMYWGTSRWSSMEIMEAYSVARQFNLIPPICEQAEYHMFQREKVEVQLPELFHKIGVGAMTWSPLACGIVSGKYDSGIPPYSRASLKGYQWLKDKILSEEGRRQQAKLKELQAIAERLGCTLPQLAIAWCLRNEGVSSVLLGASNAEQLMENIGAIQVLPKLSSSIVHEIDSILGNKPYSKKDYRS
Sequence of Alpha-2C adrenergic receptor (Homo sapiens) (P18825 whole entry, looked up): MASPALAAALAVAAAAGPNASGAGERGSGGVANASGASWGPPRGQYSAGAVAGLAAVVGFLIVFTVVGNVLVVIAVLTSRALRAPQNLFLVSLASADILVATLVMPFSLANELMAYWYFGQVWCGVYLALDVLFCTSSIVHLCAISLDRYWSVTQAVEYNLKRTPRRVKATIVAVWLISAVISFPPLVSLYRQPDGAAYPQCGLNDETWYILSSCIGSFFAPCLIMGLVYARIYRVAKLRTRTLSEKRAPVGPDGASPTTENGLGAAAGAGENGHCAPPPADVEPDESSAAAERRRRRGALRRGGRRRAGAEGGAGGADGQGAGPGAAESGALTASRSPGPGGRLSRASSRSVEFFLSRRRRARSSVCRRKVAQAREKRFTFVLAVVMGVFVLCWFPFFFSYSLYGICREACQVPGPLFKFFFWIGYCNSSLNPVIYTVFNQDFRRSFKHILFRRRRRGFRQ

Structure (SMILES)	cell count [1]	inhibition [1]	inhibition of aggregation [2]	nuclei count [2]	inhibition [3]	nuclei count [3]	fluorescence slope [4]	NADPH fluorescence slope [5]	slope [6]	inhibition [7]	inhibition [8]
Cc1cc(C)n(-c2nc3c(c(=O)[nH]c(=O)n3C)n2Cc2ccc(F)cc2)n1	402	1.3% (inactive)	-21.6% (inactive)	94.4%	-7.5% (inactive)	102%	-0.324 (inactive)	-3.8e-05 (inactive)	0.00739 (inactive)	13% (inactive)	13.7% (inactive)
COc1cccc(Nc2cc(C)nc3ccccc23)c1	259	2.1% (inactive)	11.8% (inactive)	78.5%	-1% (inactive)	105%	-0.412 (inactive)	-6.3e-06 (inactive)	0.00478 (inactive)	-11.6% (inactive)	99.5% (active)
CC(C)Cn1c(CN2CCN(c3ccccc3F)CC2)nc2c1c(=O)[nH]c(=O)n2C	664	-7.7% (inactive)	-8.3% (inactive)	101%	-7.3% (inactive)	103%	-0.521 (inactive)	-3.3e-05 (inactive)	0.00688 (inactive)	10.6% (inactive)	19.7% (inactive)
CC(C)(C)OC(=O)N1CCCC1C(=O)N1CCc2ccccc21 (stereo not drawn)	411	5.6% (inactive)	-0.3% (inactive)	103%	-19.6% (inactive)	104%	-0.614 (inactive)	-1.2e-06 (inactive)	0.00514 (inactive)	10.9% (inactive)	33.9% (inactive)
CC(=O)Nc1cccc(NC(=O)c2ccco2)c1	286	2.5% (inactive)	-7.1% (inactive)	122%	-72.9% (inactive)	131%	-0.391 (inactive)	2.6e-05 (inactive)	0.00425 (inactive)	5.39% (inactive)	26.7% (inactive)
Cc1occc1C(=O)Nc1nnc(C2CCCCC2)s1	356	7.6% (inactive)	-8.9% (inactive)	108%	14% (inactive)	106%	-0.526 (inactive)	-1.5e-05 (inactive)	0.00511 (inactive)	-0.797% (inactive)	-13.3% (inactive)
O=P1(O)C=C(c2ccccc2)NC(c2ccccc2)=C1	405	3.4% (inactive)	-6.9% (inactive)	92.3%	-48% (inactive)	117%	-0.35 (inactive)	-5e-07 (inactive)	0.00466 (inactive)	10.1% (inactive)	7.48% (inactive)
CC(C)(C)SCCNC(=O)CN1C(=O)c2ccccc2S1(=O)=O	625	-4.2% (inactive)	-13.2% (inactive)	97.6%	-29.7% (inactive)	106%	-0.499 (inactive)	-8.2e-06 (inactive)	0.00704 (inactive)	3.26% (inactive)	-7.98% (inactive)
O=C(Cc1cccs1)NCc1ccc(F)cc1	458	2.4% (inactive)	10.1% (inactive)	107%	56.1% (active)	93.3%	-0.408 (inactive)	-3.6e-06 (inactive)	0.00459 (inactive)	-18.8% (inactive)	-36.3% (inactive)
CCCS(=O)(=O)Nc1c(C(=O)O)[nH]c2ccccc12	665	-11.9% (inactive)	-26.1% (inactive)	108%	-79.9% (inactive)	147%	-0.415 (inactive)	-3.3e-05 (inactive)	0.00314 (inactive)	12.6% (inactive)	29% (inactive)
CCOCCCNC(=O)CN1CCN(Cc2ccccc2C)C1=O	600	-4.4% (inactive)	-25.9% (inactive)	108%	-42% (inactive)	117%	-0.574 (inactive)	-5.1e-05 (inactive)	0.00699 (inactive)	-1.33% (inactive)	19.7% (inactive)
COc1cccc(CNc2nc3nc(C)c(Cl)c(C)n3n2)c1	343	2.8% (inactive)	-5% (inactive)	86.4%	50.1% (inactive)	83.7%	-0.375 (inactive)	2.9e-05 (inactive)	0.00679 (inactive)	-16.5% (inactive)	98.2% (active)
COC(=O)c1sc(S(=O)(=O)NCc2cccs2)c(C(=O)OC)c1C	608	-16.4% (inactive)	0.4% (inactive)	85.3%	12.1% (inactive)	101%	-0.452 (inactive)	-3.4e-06 (inactive)	0.00602 (inactive)	-0.645% (inactive)	30.7% (inactive)
CCOC(=O)C1CCN(c2c(NC3CCCc4ccccc43)c(=O)c2=O)CC1 (stereo not drawn)	672	6.6% (inactive)	-3.3% (inactive)	86.1%	-22.1% (inactive)	98.7%	-0.571 (inactive)	-3e-05 (inactive)	0.00585 (inactive)	7.84% (inactive)	29.9% (inactive)
CC(=O)Nn1c(C)nnc1-n1nc(C)cc1C	594	-9.2% (inactive)	11.6% (inactive)	94.1%	-52.4% (inactive)	117%	-0.474 (inactive)	-9.2e-05 (inactive)	0.00573 (inactive)	5.42% (inactive)	18.4% (inactive)
N#CC1=C(N)C(C#N)(C#N)[C@H](c2ccsc2)[C@H]2COCC=C12	337	5.5% (inactive)	1.7% (inactive)	98.1%	8.2% (inactive)	93.1%	-0.538 (inactive)	2.1e-05 (inactive)	0.00495 (inactive)	16.8% (inactive)	25.2% (inactive)
CCN1CCN(c2nc3c(c(=O)[nH]c(=O)n3C)n2CCSc2nc3ccccc3s2)CC1	638	-11.8% (inactive)	-2.9% (inactive)	111%	-45.2% (inactive)	113%	-0.431 (inactive)	-2.8e-05 (inactive)	0.00469 (inactive)	12.2% (inactive)	23.6% (inactive)
Cc1ccc(-c2ccc(=O)n(CCC(=O)NCCN3CCCCC3C)n2)cc1 (stereo not drawn)	216	4.2% (inactive)	-7.7% (inactive)	86.5%	-4.1% (inactive)	100%	-0.442 (inactive)	-2.5e-05 (inactive)	0.00419 (inactive)	1.11% (inactive)	2.82% (inactive)
CC(C)c1nnc(SCC(=O)NCc2ccco2)n1C	248	2.2% (inactive)	-12.1% (inactive)	77%	21.4% (inactive)	86.7%	-0.485 (inactive)	1.5e-05 (inactive)	0.00695 (inactive)	3.77% (inactive)	97.8% (active)
CN(C)c1ccc(CNn2cnnc2)cc1	499	4.4% (inactive)	3.2% (inactive)	68.8%	-50.6% (inactive)	102%	-0.369 (inactive)	1.6e-05 (inactive)	0.00382 (inactive)	5.14% (inactive)	16.1% (inactive)
O=C(CSc1nnc(COc2ccc(Cl)cc2)o1)N1CCN(c2ccccc2)CC1	359	-0.5% (inactive)	-18.8% (inactive)	98.2%	-83.8% (inactive)	110%	-0.501 (inactive)	-3.2e-06 (inactive)	0.00706 (inactive)	5.53% (inactive)	-9% (inactive)
Cc1cc(=O)n2nc(N3CCCC(C(=O)N4CCc5ccccc54)C3)sc2n1 (stereo not drawn)	487	-7.5% (inactive)	-1.6% (inactive)	97%	-54.6% (inactive)	103%	-0.324 (inactive)	-6.9e-05 (inactive)	0.00401 (inactive)	18.4% (inactive)	37.1% (inactive)
CCc1ccccc1OCCCCCNCCO	459	3.9% (inactive)	28.4% (inactive)	87.2%	53% (inactive)	85.2%	-0.303 (inactive)	-1e-05 (inactive)	0.00576 (inactive)	10.8% (inactive)	31.9% (inactive)
CC(C)COC(=O)NCC12C=CC(O1)C1C(=O)N(c3ccc(Cl)cc3)C(=O)C12 (stereo not drawn)	280	-0.5% (inactive)	-14.3% (inactive)	104%	5.7% (inactive)	119%	-0.447 (inactive)	-0.000376 (inactive)	0.005 (inactive)	-5.72% (inactive)	0.93% (inactive)
COc1ccccc1N1C(=O)c2ccccc2NC1c1ccncc1 (stereo not drawn)	427	5.6% (inactive)	-20.4% (inactive)	103%	-456% (inactive)	163%	-0.437 (inactive)	-0.000349 (inactive)	0.00578 (inactive)	-1.3% (inactive)	5.74% (inactive)
O=C1CC(c2ccccc2)n2nc(NC(=O)c3ccccn3)nc2N1 (stereo not drawn)	565	3.3% (inactive)	-11.8% (inactive)	108%	16.2% (inactive)	106%	-0.605 (inactive)	-3.9e-05 (inactive)	0.00587 (inactive)	9.98% (inactive)	27.1% (inactive)
CCn1c(=O)cc(OCC(=O)NC2CCCCC2)c2ccccc21	336	22.2% (inactive)	-2.9% (inactive)	110%	-15.3% (inactive)	113%	-0.263 (inactive)	1.1e-05 (inactive)	0.00609 (inactive)	1.11% (inactive)	23.9% (inactive)
CCCCSc1cc(C)nc2ncnn12	416	-4% (inactive)	-3.2% (inactive)	117%	12.1% (inactive)	119%	-0.492 (inactive)	3.1e-05 (inactive)	0.00349 (inactive)	-10.9% (inactive)	9.98% (inactive)

From PubChem BioAssay
